Results from PubChem BioAssay (NCATS).
Where “and” joins values, the source holds several entries; their conditions need not be identical. Equal entries are not always repeated. Results filed as inconclusive are left out. Calls of active or inactive are those of the source. Calls follow the shape of the dose curve; as a rule, active = well fitted inhibition curve with a large enough effect; inconclusive = small, poorly fitted or top-dose-only effect; inactive = no such curve, though single readings can be large or run the other way.

Assay: Primary qHTS for inhibitors of nuclear receptor binding SET domain protein 2 (NSD2) in an RCH-ACV wild type WT cells (2C) (AID 1645877); also: nearly all actives have a fitted effect of over 70% in size
Details: RCH-ACV (leukaemia line) NSD2 WT (2C) viability, CellTiter-Glo, 72 h; series mostly up to 44.9 µM
Potency is read from the fitted curve at half-maximal effect.

Compound | Potency
C[C@]12CCC(=O)C=C1CC[C@@H]1[C@@H]2[C@@H](O)C[C@@]2(C)[C@H]1CC[C@]2(O)C(=O)COC(=O)CCC(=O)O | 1.88 µM (active)
CCCCCC(=O)O[C@]1(C(C)=O)CC[C@H]2[C@@H]3CCC4=CC(=O)CC[C@]4(C)[C@H]3CC[C@@]21C | 10.6 µM (active)
Oc1ccc(CCNCCCCCCNCCc2ccccc2)cc1O | 16.8 µM (active)
O=C(O)/C=C(\CC(=O)O)C(=O)O | inactive
CCOC(=O)Cn1cccc1-c1nc(-c2ccc(OC)cc2)c(-c2ccc(OC)cc2)s1 | inactive
CN(C)CCOC(c1ccccc1)c1ccc(Br)cc1 (configuration not stated) | 23.7 µM (active)
CC1(C)O[C@@H]2C[C@H]3[C@@H]4CCC5=CC(=O)C=C[C@]5(C)[C@@]4(F)[C@@H](O)C[C@]3(C)[C@]2(C(=O)CO)O1 | 59.6 nM (active) and 13.2 nM (active)
CC1(C)O[C@@H]2C[C@H]3[C@@H]4C[C@H](F)C5=CC(=O)C=C[C@]5(C)[C@@]4(F)[C@@H](O)C[C@]3(C)[C@]2(C(=O)CO)O1 | 0.8 nM (active) and 5.9 nM (active)
CCCCCOc1ccc(C2SC(=O)NC2=O)cc1OCC (configuration not stated) | inactive
CN(C)CCOC1=Cc2ccccc2Sc2ccc(Cl)cc21 | 16.8 µM (active)
C[N+](C)(CCOc1ccccc1)Cc1cccs1 | 26.6 µM (active)
CC(=O)OCC(=O)[C@@]1(O)[C@H](OC(C)=O)C[C@H]2[C@@H]3CCC4=CC(=O)C=C[C@]4(C)[C@@]3(F)[C@@H](O)C[C@@]21C | 0.0596 µM (active)
